Data on 49 compounds can be found in ChEMBL document CHEMBL3988442, “University of Dundee, Small-Polar-MMV Screening Library” (2021).

The structures appear in SMILES notation. The whole screen tested about 69,000 compounds, of which about 1,000 (1.4%) showed an effect of 50% or more. Many of the other results were omitted from the sample, so strong results are more common in it than they were.

The test deals with Leishmania donovani. The test is described as follows: Leishmania intramacrophage assay. The class given is functional, organism-based. Details: scale not given: in the data most compounds retested in dose-response had high values.

As to `CN(CCn1cncc1-c1cnc(N2CCOCC2)nc1)C1CCCC1`, the “Percent Effect” value (30.3 µM, […]) worked out at 22.37%.

In the case of `CCCC(=O)Nc1ccc(CC(=O)N(C)CCc2cn[nH]c2)cc1`, the “Percent Effect” value (30.3 µM, […]) turned out to be 12.21%.

`CCC(C)NC(=O)Cc1c(C)nc2c(c1C)c(=O)[nH]n2C` (centres undefined): the “Percent Effect” value (30 µM, 30.03 µM) is recorded as -5.579%.

For the compound `COc1cc(C(=O)N2CCCC(CNS(C)(=O)=O)C2)cc(OC)c1C` (centres undefined), the “Percent Effect” value (30 µM, 30.03 µM) worked out at 16.86%.

Consider `CN(C)CC1CN(Cc2ccc(F)cc2)Cc2nccn2C1.O=C(O)C(F)(F)F.O=C(O)C(F)(F)F` (centres undefined), for which the “Percent Effect” value (30.3 µM, […]) turned out to be 6.472%.

With `COc1ccc(CNC2CCN(CCc3ccncc3)CC2)cc1O`, where the note is “30 µM, 30.03 µM”, the “Percent Effect” value came to 9.899%.

For the compound `CC(NC1CCN(CCc2ccncc2)CC1)c1cnn(C(C)C)c1` (centres undefined), the “Percent Effect” value (30.3 µM, […]) amounted to 6.548%.

On to `COC(=O)C(O)C1CCN(CCc2ccncc2)CC1` (centres undefined), for which the “Percent Effect” value (30.3 µM, […]) came out at 9.422%.

Turning to `CSc1ccc(CNC2CCN(CCc3ccncc3)CC2)cc1`, the “Percent Effect” value (30.3 µM, […]) was found to be 85.89%.

As to `Clc1cccc(CNC2CCN(CCc3ccncc3)CC2)c1`, the “Percent Effect” value (30.3 µM, […]) stood at 59.66%.

Take `c1cc(CCN2CCC(NCc3ccsc3)CC2)ccn1`: the “Percent Effect” value (30.3 µM, […]) was determined as 31.06%.

Turning to `N#Cc1ccc(CNC2CCN(CCc3ccncc3)CC2)cc1`, the “Percent Effect” value (30.3 µM, […]) turned out to be 19.38%.

Take `Cc1cccc(CNC2CCN(CCc3ccncc3)CC2)c1C`: the “Percent Effect” value (30.3 µM, […]) is 74.34%.

Turning to `Cc1ccc(CNC2CCN(CCc3ccncc3)CC2)cc1C`, the “Percent Effect” value (30 µM, 30.03 µM) is listed as 92.66%.

For `Oc1cccc(CNC2CCN(CCc3ccncc3)CC2)c1`, the “Percent Effect” value (30.3 µM, […]) came to 7.34%.

On to `CCCN1CCC(NCc2ccncc2)CC1`, for which the “Percent Effect” value (30.3 µM, […]) is on record as -7.602%.

Turning to `Cc1ccc(CNC2CCN(CCc3ccncc3)CC2)s1`, under “30 µM, 30.03 µM”, the “Percent Effect” value is 45.1%.

Consider `CC1(c2ccccc2)CCC(=O)N(CCN2CCCOC2=O)C1` (centres undefined), for which the “Percent Effect” value (30.3 µM, […]) is given as -24.18%.

On to `CN(C)C(=O)CN1CCN(C(=O)c2cnn(-c3ccccc3Cl)c2)CC1`, for which the “Percent Effect” value (30 µM) amounted to 13.32%.

For the compound `CC(C)Cc1ccc(S(=O)(=O)Nc2ccc(=O)n(C)c2)cc1`, the “Percent Effect” value (30 µM, 30.03 µM) amounted to 40.75%.

As for `CCOCCN1CCN(c2ccc(C#N)cn2)CC1CC` (centres undefined), the “Percent Effect” value (30.3 µM, […]) is listed as 26.65%.

For the compound `COCCN1CCC(NCc2ccc(Cl)cc2)C1` (centres undefined), for the setting “30 µM”, the “Percent Effect” value amounted to 10.13%.

`Fc1ccc(CNC2CCN(CCc3ccncc3)CC2)cc1F`: for the setting “30.3 µM, […]”, the “Percent Effect” value is 73.28%.

In the case of `CC(CNC1CCN(Cc2ccncc2)CC1)c1ccc(F)cc1F` (centres undefined), where the note is “30.3 µM, […]”, the “Percent Effect” value turned out to be 10.91%.

On to `O=C(c1cnn2c1OCCC2)N1CCC(Cc2ccccc2)CC1`, for which the “Percent Effect” value (30.3 µM, […]) is recorded as -34.88%.

Turning to `c1ccc(OCCCNCc2cccs2)nc1`, the “Percent Effect” value (30.3 µM, […]) worked out at 58.66%.

On to `CC(C)N(C)C(=O)C1CSCN1S(=O)(=O)c1ccccc1F` (centres undefined), for which the “Percent Effect” value (30.3 µM, […]) is reported as 51.74%.

Take `CCOCCN1CCN(CC(=O)NC2(C#N)CCCC2)CC1CC` (centres undefined): the “Percent Effect” value (30.3 µM, […]) was 4.261%.

On to `O=C(c1cc(-c2cn[nH]c2)nc2cc(F)ccc12)N1CCS(=O)(=O)CC1`, for which the “Percent Effect” value (30.3 µM, […]) is 4.667%.

With `CC(C)N1CCC(NC(=O)c2cn(-c3ccc(F)cc3)nn2)C1` (centres undefined), for the setting “30.3 µM, […]”, the “Percent Effect” value is reported as -11.91%.

Regarding `COc1ccccc1CNCc1nn(-c2ccccc2)c2c1CCC2`, the “Percent Effect” value (30.3 µM, […]) was 72.37%.

As for `COc1ccc(CN2CC[C@H](O)[C@@H]2Cc2cnn(C)c2)cc1.O=C(O)C(F)(F)F`, the “Percent Effect” value (30.3 µM, […]) was 36.9%.

In the case of `Cc1nc(-c2cccc(N3CCC(N[C@@H]4CCOC4)CC3)c2)cs1`, the “Percent Effect” value (30.3 µM, […]) worked out at -5.486%.

For the compound `Cc1cncc(C(=O)N2CCC3(CC2)NC(=O)CC3c2ccccc2)c1.O=C(O)C(F)(F)F` (centres undefined), the “Percent Effect” value (30.3 µM, […]) worked out at 4.194%.

For the compound `CC(=O)N1CCCN(C2CCCCc3ccccc32)CC1` (centres undefined), under “30.3 µM, […]”, the “Percent Effect” value turned out to be 18.35%.

Turning to `NCCc1nc(N(Cc2cncs2)C2CC2)c2ccccc2n1`, the “Percent Effect” value (30.3 µM, […]) is on record as -1.942%.

For `CCn1ccnc1CN(C)c1cc(C2CCCNC2)nc(C)n1` (centres undefined), the “Percent Effect” value (30.3 µM, […]) is -6.202%.

For the compound `CCCc1noc(C2CC(=O)N(C(C)(C)C)C2)n1` (centres undefined), the “Percent Effect” value (30.3 µM, […]) came out at 13.52%.

As for `O=C(c1ccc2c(c1)OCO2)N1CCC[C@]2(C[C@H](OCC3CC3)CO2)C1`, under “30 µM, 30.03 µM”, the “Percent Effect” value was found to be 23.48%.

For `COCCN1CC[C@@H]2OC[C@H](C(=O)N(C)Cc3ccccn3)C[C@@H]2C1`, the “Percent Effect” value (30.3 µM, […]) was determined as 34.37%.

On to `O=C(Cc1cccs1)NC1CCN(c2cccc(F)c2)CC1`, for which the “Percent Effect” value (30 µM, 30.03 µM) turned out to be 26.53%.

Consider `CN1CCC(c2nnc3ccc(C(=O)N4CCCCC4)cn23)C1.O=C(O)C(F)(F)F` (centres undefined), for which the “Percent Effect” value (30.3 µM, […]) is recorded as 20.31%.

Turning to `CSCC[C@H](N)c1nnc(SCc2cc(C)ccc2C)o1.Cl`, the “Percent Effect” value (30.3 µM, […]) was 51.5%.

Consider `O=C(CCN1CCCC(CO)(CC2CC2)C1)NCc1cccc(Cl)c1` (centres undefined), for which, for the setting “30.3 µM, […]”, the “Percent Effect” value came out at 10.86%.

For the compound `CSCCC(O)C(=O)N1CCC(OCc2cccnc2)CC1` (centres undefined), the “Percent Effect” value (30.3 µM, […]) was determined as -15.88%.

Turning to `CCc1c(C)sc2c1c(N)nc(=O)n2CCCN(C)C`, the “Percent Effect” value (30.3 µM, […]) was 34.84%.

Turning to `O=C(C1CCCO1)N1CCc2onc(-c3ccc(Cl)cc3)c2C1` (centres undefined), the “Percent Effect” value (30.3 µM, […]) came to -19.46%.

Regarding `CC(C)Oc1ncccc1CNC(=O)NC(C)c1cccs1` (centres undefined), the “Percent Effect” value (30.3 µM, […]) worked out at 19.58%.

As to `Cc1nc2c(NCC(C)N(C)c3ccccc3)ncnc2o1` (centres undefined), for the setting “30.3 µM, […]”, the “Percent Effect” value is on record as 33.01%.
